± gives the standard deviation of the averaged measurements. Whole data set: some 25,000 sequences, median “ln(normalized median fluorescence intensity)” near 8.6, cut for the highest 2% near 10. The list comes from a sample in which the highest values are over-represented; it also holds similar and randomly drawn sequences.

The experiment relates to PfAP2-EXP AP2 domain (GST-tagged). Description: gcPBM binding intensity (ln(normalized median fluorescence intensity)); higher = stronger DNA binding. The method, boiled down: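 For binding intensity, the highest Masliner-normalised natural-log median intensity across replicate spots of either probe orientation was taken. Protein bound to the array was stained with Alexa488 anti-GST antibody and scanned at 488 nm. The protein, GST-tagged P. falciparum DNA-binding domains from E. coli at about 25 μg on average, had been applied for 1 h to an Agilent 4 × 180k array of primer-extended double-stranded 36-bp intergenic genomic probes and negative controls.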
On to “GTTTCCTTAATATTCACACACATATATATAATATAT [CACACA_site1856]”, for which the “gcPBM binding intensity (ln)” value is 8.95 ± 0.33.
Turning to “TTTATATTCTTAAGTGTGCACTATATATATATATAT [GTGCAC_site9719]”, the “gcPBM binding intensity (ln)” value came out at 10.38 ± 0.049.
To “TTTTTTTTTTCTCCTGCATGCAGCATTTATATATTA [TGCATGCA_site390]” belongs 10.3 ± 0.13; to “TATATACGCAAACACACACACACATACACCCACATA [CACACA_site1724]”, 8.59 ± 0.44.
Then “AAAAAAAAAAAAAGGTGTACATAAGTAAATTCATAT [XGTACX_site4206]”, with 8.7 ± 0.54.
As to “ATTATGTGCCAATACACACACACATATATATATATA [CACACA_site468]”, the “gcPBM binding intensity (ln)” value amounted to 9.91 ± 0.44.
In the case of “AAAAAAAAAAAAAACACACACACACCCACATATACA [CACACA_site2663]”, the “gcPBM binding intensity (ln)” value turned out to be 8.53 ± 0.2.
Then ATTTATATTAAAAGTGTGCACTTTTTTTTTTTTTTT, with 8.67 ± 0.042.
To “TATATATATATATATGCACACATTTATACAATTTTA [CACACA_site2986]” belongs 10.2 ± 0.3; to “AAGTACATACATAAAACACACACATATATATATATA [CACACA_site8541]”, 10.2 ± 0.17; to “TATTCCTTCTACAATTAAATAATTATAATAAATATA [GTGCAC_negctrl_site26]”, 8.46 ± 0.46.
Regarding “TAAAAGTTCACCTGTACACACATATAAATATGTACA [CACACA_site6901]”, the “gcPBM binding intensity (ln)” value turned out to be 8.47 ± 0.33.
With “ATATATATATATAATACACACTAAAGTAACATAATA [CACACA_site5580]”, the “gcPBM binding intensity (ln)” value amounted to 9.74 ± 0.11.
As to “AAACAAATATATATATGTACTTATAAAAAAAAAAAT [XGTACX_site2211]”, the “gcPBM binding intensity (ln)” value stood at 8.54 ± 0.45.
To “ATTTGTTCATTTGGTTGTACATAATTTATTTTTATA [XGTACX_site785]” belongs 8.75 ± 0.33.
Turning to “AAAAGGAACAGACACACACACATATATAAATATGTA [CACACA_site7656]”, the “gcPBM binding intensity (ln)” value came out at 8.4 ± 0.59.
Take “ATATATATATATATATGTACGTATTCATAAACAACA [XGTACX_site4282]”: the “gcPBM binding intensity (ln)” value was 10.2 ± 0.6.
As to “AACAGACGAAGACACACACACATATATATATATATA [CACACA_site1020]”, the “gcPBM binding intensity (ln)” value came to 10.2 ± 0.21.
Consider “AAAAAAAAAAAAAAAAGTACAAAAAGGAGAAAGATA [XGTACX_site7862]”, for which the “gcPBM binding intensity (ln)” value was found to be 8.9 ± 0.47.
Regarding “AATATATATTTGTGTACACATTATATATATATATAT [CACACA_site6103]”, the “gcPBM binding intensity (ln)” value is 10 ± 0.35.
For “ATTGGACTATAAATAGGTACACATATATATATATAT [XGTACX_site7562]”, the “gcPBM binding intensity (ln)” value is 10.4 ± 0.33.
To “AAAAATAAAAAAAGCACACACATATATATATATATA [CACACA_site1885]” belongs 10.2 ± 0.28; to “AATAACCACCAACACACACACATATATATATATATA [CACACA_site3540]”, 10.2 ± 0.45; to “ATTTTTTTTTTTTTTTTGGGGGGGTATACTTTTAAA [CACACA_negctrl_site1020]”, 11.2 ± 0.18.
As for “TTTGAGATGTGGTGTACACAAAATTAGGTACACATC [CACACA_site5773]”, the “gcPBM binding intensity (ln)” value stood at 8.92 ± 0.33.
Regarding “AAAAAAAAAAAACACACACACACACCCAAATATATA [CACACA_site150]”, the “gcPBM binding intensity (ln)” value is 8.49 ± 0.61.
Turning to “TATATATATAAATACACACACACATATATATATATA [CACACA_site4585]”, the “gcPBM binding intensity (ln)” value is 10 ± 0.16.
As to “ATATATATATATATATATATATATATATATAAGTGG [XGTACX_negctrl_site90]”, the “gcPBM binding intensity (ln)” value was found to be 9.94 ± 0.35.
To “ACCCTATATGTAACTACACACCGCATATTGTTTACT [CACACA_site3071]” belongs 9.19 ± 0.43; to “ACAAAAAAATAAAATATATATATATATATAATATAT [CACACA_negctrl_site805]”, 8.58 ± 0.16.
To “TACGATGTTTTAAAATGTACATAAAAGTCACATAAG [XGTACX_site3297]” belongs 8.52 ± 0.34; to “AATATAATATAAGGATCACACACAAACACCCATATA [CACACA_site8084]”, 8.91 ± 0.61.
Then “ATAAATTTTTTTTTTTTTTTTTTTTTTTTTTTTTTT [CACACA_negctrl_site508]”, with 9.19 ± 0.057; and “ATTTTGTTTTTTTTTGCACACCATAAGGAGTGTAGG [CACACA_site1414]”, with 8.84 ± 0.41; and “ATTTTAGGAAAAAAAAGTACATATAATTTTTTATAT [XGTACX_site6954]”, with 8.19 ± 0.31.
As for “TTGTATTATTATGTTGCACACATTTTATATAAAATA [CACACA_site3641]”, the “gcPBM binding intensity (ln)” value turned out to be 9.06 ± 0.31.
As to “ATTTCCTGGCTACTGTGTACTGACCTCCAGACTGCT [XGTACX_site2005]”, the “gcPBM binding intensity (ln)” value turned out to be 8.81 ± 0.55.
As for “ATACATATATACATATGTACATATATATATATATAT [XGTACX_site8206]”, the “gcPBM binding intensity (ln)” value is 9.9 ± 0.39.
To “TTGTAAGAAAAACACACACACACATATATATATATA [CACACA_site795]” belongs 10.1 ± 0.23; to “ACATACACATATACATGTACATATATATATATATAT [XGTACX_site5082]”, 10.2 ± 0.2.
With “TATATATATATATGTACACACATATATACCTTTCAT [CACACA_site2679]”, the “gcPBM binding intensity (ln)” value came to 10.1 ± 0.27.
To “TAATCATAAAAAAATACACACATATATAATATATAT [CACACA_site1983]” belongs 8.51 ± 0.3; to “TTGTTCATCTTTTTTTTTTTTTTTTTTTTTTAAATC [CACACA_negctrl_site191]”, 8.18 ± 0.62.
To “TTTATATTTAAATGCATGCACTTTCTATTTTTTTTT [GTGCAC_site9959]” belongs 10 ± 0.33; to “AATTATATACATAAGTGTACATAATATATAAACATA [XGTACX_site793]”, 8.31 ± 0.28.
Then “AATACATACATACATACATGCATATATATATATATA [TGCATGCA_site462]”, with 10.2 ± 0.14; and “CATAGATACATACACGCACACACATATATATATATA [CACACA_site13]”, with 9.97 ± 0.36; and “TATAAAAATATATTTACACACTATATATATCGAAAG [CACACA_site1700]”, with 8.52 ± 0.38.
For the sequence “AAATATTTTTTAATTGTTCACTTGGTGGATCATTAA [CACACA_negctrl_site922]”, the “gcPBM binding intensity (ln)” value turned out to be 8.28 ± 0.28.
Then “GAATAAAAAATATATGTGCACATATAAACTTAAAAT [GTGCAC_site9554]”, with 8.9 ± 0.3; and “TACATATATATATACACACATACATATATATACGCA [CACACA_site792]”, with 8.45 ± 0.34.
Regarding “TGTATACGCATATGTACACACATATATATGTATATG [CACACA_site3087]”, the “gcPBM binding intensity (ln)” value is 8.65 ± 0.16.
To “TTTATTAATTAAACCATACACACATAATTTTTTTAT [CACACA_site842]” belongs 8.34 ± 0.47; to “ACAAAAGGGGAATACACACACATATATAAATAAATA [CACACA_site7111]”, 8.73 ± 0.45; to “CATATACATACACATACACACATACAGACATACACA [CACACA_site6919]”, 8.69 ± 0.37.
To “AATTGGAAGAAAAAAAAGGAAGGAAAGTTATTACAT [GTGCAC_negctrl_site74]” belongs 8.62 ± 0.41.

(Values after the supplement of paper PMC11417369.)
